“And” between values parts separate entries of the source, which are not always exact repeats. Identical values can stand only once. Records with an inconclusive call do not appear. The source made the active and inactive calls. The call rests on the fitted dose curve.
assay: Primary qHTS to identify inhibitors of SARS-CoV-2 cell entry (AID 1645846); settings: SARS-CoV-2 pseudovirus cell entry assay, luminescence; activity change, negative = inhibition: at 57.1 µM (top of the series) unless noted; series mostly up to 57.1 µM; further: nearly all actives have a fitted effect of over 45% in size
Procedure, shortened: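 Using luciferase-reporting pseudoviruses carrying Wuhan-Hu-1 spike, the screen tracks entry into stably ACE2-expressing cells over 48 hr. Activity is expressed relative to spike particles versus particles lacking any fusion protein.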
Potency means the concentration at half of the fitted maximal effect.

Q: For `CC12CC3CC(C)(C1)CC(N)(C3)C2`, which “outcome” value is on record?
A: inactive

Q: And the activity change, negative = inhibition?
A: -26.3%

Q: Which activity change, negative = inhibition does the source give for `CCOC(=O)[C@H](CCc1ccccc1)N[C@@H](C)C(=O)N1Cc2cc(OC)c(OC)cc2C[C@H]1C(=O)O` here?
A: -29.2%

Q: For `CC(C)C[C@H](NC(=O)[C@H](CCc1ccccc1)NC(=O)CN1CCOCC1)C(=O)N[C@@H](Cc1ccccc1)C(=O)N[C@@H](CC(C)C)C(=O)[C@@]1(C)CO1`, which activity change, negative = inhibition is on record?
A: -96% and -97.8%

Q: For `CCOC(=O)[C@H](CCc1ccccc1)N[C@@H](C)C(=O)N1[C@H](C(=O)O)C[C@@H]2CCC[C@@H]21`, which Potency is on record?
A: inactive

Q: For `COc1cc([C@@H]2c3cc4c(cc3[C@H](O)[C@H]3COC(=O)[C@H]23)OCO4)cc(OC)c1OC`, which activity change, negative = inhibition is on record?
A: -79.7%

Q: For `O=C(c1ccc(OCCN2CCCCC2)cc1)c1c(-c2ccc(O)cc2)sc2cc(O)ccc12`, which Potency is on record?
A: 31.6 µM (active)

Q: Which activity change, negative = inhibition does the source give for `CC(C)C[C@H](NC(=O)[C@H](Cc1ccccc1)NC(=O)c1cnccn1)B(O)O` here?
A: -95.1%

Q: For `COC(=O)C1=C(C)NC(C)=C(C(=O)OCC(C)C)C1c1ccccc1[N+](=O)[O-]` (stereo not given), which activity change, negative = inhibition is on record?
A: -96.9%

Q: With `CN(C)CCCN1c2ccccc2CCc2ccc(Cl)cc21` as the molecule, how does the Potency read?
A: 28.2 µM (active)

Q: For `OCCN1C[C@H](O)[C@@H](O)[C@H](O)[C@H]1CO`, which activity change, negative = inhibition is on record?
A: -28.6% and -30.5%

Q: For `Cc1cccc(C)c1OCC(C)N` (stereo not given), which activity change, negative = inhibition is on record?
A: -0.301%

Q: Which activity change, negative = inhibition does the source give for `COc1cccc2c1C(=O)c1c(O)c3c(c(O)c1C2=O)C[C@@](O)(C(=O)CO)C[C@@H]3O[C@H]1C[C@H](N)[C@H](O)[C@H](C)O1` here?
A: -93.7%

Q: Which results are given for `C[C@](N)(Cc1ccc(O)c(O)c1)C(=O)O`?
A: outcome: inactive; activity change, negative = inhibition: -1.67%

Q: Which activity change, negative = inhibition does the source give for `CC[C@@H]([C@H](C)O)n1ncn(-c2ccc(N3CCN(c4ccc(OC[C@@H]5CO[C@@](Cn6cncn6)(c6ccc(F)cc6F)C5)cc4)CC3)cc2)c1=O` here?
A: -23.1%

Q: For `CCN(CC)CCNC(=O)c1c(C)[nH]c(/C=C2\C(=O)Nc3ccc(F)cc32)c1C`, which Potency is on record?
A: 25.1 µM (active)

Q: For `CN(Cc1cnc2nc(N)nc(N)c2n1)c1ccc(C(=O)N[C@@H](CCC(=O)O)C(=O)O)cc1`, which activity change, negative = inhibition is on record?
A: -94.2%

Q: With `COC(=O)C(c1ccccc1Cl)N1CCc2sccc2C1` (stereo not given) as the molecule, how does the “outcome” value read?
A: inactive

Q: For `CCN(CC)C(=S)SSC(=S)N(CC)CC`, which Potency is on record?
A: 891 nM (active) and 7.94 µM (active)

Q: With `NC(=O)N1c2ccccc2CC(=O)c2ccccc21` as the molecule, how does the “outcome” value read?
A: inactive

Q: For `O[C@@H](CNC[C@H](O)[C@H]1CCc2cc(F)ccc2O1)[C@@H]1CCc2cc(F)ccc2O1`, which Potency is on record?
A: 22.4 µM (active)

Q: With `CCCCc1oc2ccc(NS(C)(=O)=O)cc2c1C(=O)c1ccc(OCCCN(CCCC)CCCC)cc1` as the molecule, how does the Potency read?
A: 11.2 µM (active)

Q: With `O=C1c2c(O)ccc(O)c2C(=O)c2c(NCCNCCO)ccc(NCCNCCO)c21` as the molecule, how does the activity change, negative = inhibition read?
A: -94.5% and -97.6%

Q: With `COC(=O)C1=C(C)NC(C)=C(C(=O)OC(C)C)C1c1cccc2nonc12` (stereo not given) as the molecule, how does the “outcome” value read?
A: inactive

Q: For `CN(C)c1cc(NC(=O)CNC(C)(C)C)c(O)c2c1C[C@@H]1C[C@H]3[C@H](N(C)C)C(=O)C(C(N)=O)=C(O)[C@@]3(O)C(=O)C1=C2O`, which activity change, negative = inhibition is on record?
A: -25.4%

Q: For `Cc1[nH]c(=O)c(C#N)cc1-c1ccncc1`, which Potency is on record?
A: inactive

Q: With `Nc1nc(=S)c2[nH]cnc2[nH]1` as the molecule, how does the Potency read?
A: 14.1 µM (active)

Q: With `Cn1cnc([N+](=O)[O-])c1Sc1ncnc2nc[nH]c12` as the molecule, how does the “outcome” value read?
A: inactive

Q: What about the activity change, negative = inhibition of the same molecule?
A: -53.9%

Q: For `NC1[C@H]2CN(c3nc4c(cc3F)c(=O)c(C(=O)O)cn4-c3ccc(F)cc3F)C[C@@H]12` (stereo not given in full), which “outcome” value is on record?
A: inactive

Q: With `Cc1ccc(S(=O)(=O)NC(=O)NN2CCCCCC2)cc1` as the molecule, how does the activity change, negative = inhibition read?
A: 2.93%

Q: Which activity change, negative = inhibition does the source give for `COC(=O)Nc1nc2ccc(C(=O)c3cccs3)cc2[nH]1` here?
A: -61.3%

Q: Which Potency does the source give for `C[C@@H](NCCCc1cccc(C(F)(F)F)c1)c1cccc2ccccc12` here?
A: 20 µM (active)

Q: Which “outcome” value does the source give for `CN(C)/N=N/c1nc[nH]c1C(N)=O` here?
A: inactive
